# Results: PMC7862700, “An all-to-all approach to the identification of sequence-specific readers for epigenetic DNA modifications on cytosine”
# What was measured:
# Assay in all cases: DAPPL (digital affinity profiling via proximity ligation, sequencing); 10 mM Tris-HCl pH 7.5, 50 mM NaCl, 1 mM DTT, 4% glycerol, room temperature, 30 min; GST-TFs on glutathione beads, 16-mer random dsDNA library, 0.1% formaldehyde crosslink after washing; high values mean tight binding
# FEV = target: T1, FEV (Homo sapiens, UniProt Q99581 1-238); details: protein: recombinant; tags: N-terminal GST; dsDNA, one strand shown
# T1 sequence: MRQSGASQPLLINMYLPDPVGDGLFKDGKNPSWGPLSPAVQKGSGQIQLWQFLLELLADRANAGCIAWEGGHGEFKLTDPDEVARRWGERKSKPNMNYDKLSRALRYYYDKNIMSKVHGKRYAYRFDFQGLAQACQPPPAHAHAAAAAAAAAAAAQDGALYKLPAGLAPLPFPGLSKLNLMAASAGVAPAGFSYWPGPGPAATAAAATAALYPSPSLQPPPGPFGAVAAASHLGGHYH
# Outline: (§1)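 The binding signal reported is, for every hexamer, its read frequency for a factor over its read frequency for the tag-only sample. Reads came from pools of yeast-expressed, GST-fused human transcription factors on glutathione beads, barcoded with DNA and mixed with that sample, which were incubated with 200 nmole of a random double-stranded 16-mer DNA library in Tris/NaCl/DTT/glycerol buffer at room temperature for 30 min. After washing, the pools were crosslinked with 0.1% formaldehyde, proximity-ligated with BsaI/T4 ligase for 1 h at 37 °C, PCR-amplified and sequenced on an Illumina NextSeq500.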
# ETV5 = ETV5 (Homo sapiens, UniProt P41161 1-510); details: protein: recombinant; tags: N-terminal GST; dsDNA, one strand shown
# ETV5, sequence (P41161 whole entry): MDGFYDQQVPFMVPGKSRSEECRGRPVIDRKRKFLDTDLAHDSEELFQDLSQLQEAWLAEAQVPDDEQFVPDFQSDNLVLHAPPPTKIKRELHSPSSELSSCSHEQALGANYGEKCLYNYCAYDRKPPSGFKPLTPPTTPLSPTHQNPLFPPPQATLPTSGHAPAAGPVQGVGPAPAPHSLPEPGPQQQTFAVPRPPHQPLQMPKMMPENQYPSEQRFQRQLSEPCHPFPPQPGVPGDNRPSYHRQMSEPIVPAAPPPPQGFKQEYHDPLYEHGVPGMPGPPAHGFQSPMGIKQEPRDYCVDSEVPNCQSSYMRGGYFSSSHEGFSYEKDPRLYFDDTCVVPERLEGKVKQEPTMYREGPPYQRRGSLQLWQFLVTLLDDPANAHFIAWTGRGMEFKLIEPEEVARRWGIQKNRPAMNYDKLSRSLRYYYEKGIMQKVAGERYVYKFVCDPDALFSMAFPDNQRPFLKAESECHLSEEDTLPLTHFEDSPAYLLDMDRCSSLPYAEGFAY
# Outline: as §1
# HSF1 = HSF1 (Homo sapiens, UniProt Q00613 1-529); details: protein: recombinant; tags: N-terminal GST; chain copies: 3; dsDNA, one strand shown
# HSF1, sequence (Q00613 whole entry): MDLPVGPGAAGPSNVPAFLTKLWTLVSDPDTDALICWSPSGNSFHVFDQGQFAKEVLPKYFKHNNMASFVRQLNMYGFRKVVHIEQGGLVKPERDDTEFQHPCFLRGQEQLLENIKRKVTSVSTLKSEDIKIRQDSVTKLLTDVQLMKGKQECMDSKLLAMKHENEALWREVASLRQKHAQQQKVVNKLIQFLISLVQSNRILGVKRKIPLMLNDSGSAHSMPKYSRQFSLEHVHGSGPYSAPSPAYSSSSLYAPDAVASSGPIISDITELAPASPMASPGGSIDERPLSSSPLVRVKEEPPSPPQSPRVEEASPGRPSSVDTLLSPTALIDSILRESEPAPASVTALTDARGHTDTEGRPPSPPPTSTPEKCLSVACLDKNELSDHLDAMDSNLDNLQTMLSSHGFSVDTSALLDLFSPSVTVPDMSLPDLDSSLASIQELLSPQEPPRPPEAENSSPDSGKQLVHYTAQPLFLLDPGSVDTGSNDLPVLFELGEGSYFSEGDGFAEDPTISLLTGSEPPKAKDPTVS
# Outline: as §1
# SPIC = target: T2, SPIC (Homo sapiens, UniProt Q8N5J4 1-248); details: protein: recombinant; tags: N-terminal GST; dsDNA, one strand shown
# T2 sequence: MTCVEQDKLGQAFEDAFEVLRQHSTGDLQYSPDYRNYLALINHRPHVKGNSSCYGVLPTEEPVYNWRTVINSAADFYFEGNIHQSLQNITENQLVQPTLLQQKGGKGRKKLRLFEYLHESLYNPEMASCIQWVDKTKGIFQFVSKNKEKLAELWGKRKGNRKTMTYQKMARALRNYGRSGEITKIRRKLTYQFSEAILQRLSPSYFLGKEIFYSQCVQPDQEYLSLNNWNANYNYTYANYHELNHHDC
# Outline: as §1
# ELF4 = ELF4 (Homo sapiens, UniProt Q99607 1-663); details: protein: recombinant; tags: N-terminal GST; dsDNA, one strand shown
# ELF4, sequence (Q99607 whole entry): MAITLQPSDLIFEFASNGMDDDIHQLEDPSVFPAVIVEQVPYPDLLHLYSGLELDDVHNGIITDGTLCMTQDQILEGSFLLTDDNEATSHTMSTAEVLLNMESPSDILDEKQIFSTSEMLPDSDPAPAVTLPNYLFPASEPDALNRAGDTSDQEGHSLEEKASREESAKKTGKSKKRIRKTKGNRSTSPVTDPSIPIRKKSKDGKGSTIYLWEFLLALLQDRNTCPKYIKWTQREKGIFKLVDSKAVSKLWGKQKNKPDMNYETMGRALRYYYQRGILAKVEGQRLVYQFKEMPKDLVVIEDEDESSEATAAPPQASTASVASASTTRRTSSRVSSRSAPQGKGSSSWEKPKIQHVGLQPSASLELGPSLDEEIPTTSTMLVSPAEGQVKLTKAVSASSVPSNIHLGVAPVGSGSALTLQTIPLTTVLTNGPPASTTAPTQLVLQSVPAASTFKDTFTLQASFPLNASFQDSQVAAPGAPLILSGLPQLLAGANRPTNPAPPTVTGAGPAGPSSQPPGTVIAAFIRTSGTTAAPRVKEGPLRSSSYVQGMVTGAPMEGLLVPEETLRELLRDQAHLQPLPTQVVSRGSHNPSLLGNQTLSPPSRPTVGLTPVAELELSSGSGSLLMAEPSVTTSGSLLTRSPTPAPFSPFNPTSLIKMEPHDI
# Outline: as §1
# ELK4 = target: T3, ELK4 (Homo sapiens, UniProt P28324-2 1-405); details: protein: recombinant; tags: N-terminal GST; dsDNA, one strand shown
# T3 sequence: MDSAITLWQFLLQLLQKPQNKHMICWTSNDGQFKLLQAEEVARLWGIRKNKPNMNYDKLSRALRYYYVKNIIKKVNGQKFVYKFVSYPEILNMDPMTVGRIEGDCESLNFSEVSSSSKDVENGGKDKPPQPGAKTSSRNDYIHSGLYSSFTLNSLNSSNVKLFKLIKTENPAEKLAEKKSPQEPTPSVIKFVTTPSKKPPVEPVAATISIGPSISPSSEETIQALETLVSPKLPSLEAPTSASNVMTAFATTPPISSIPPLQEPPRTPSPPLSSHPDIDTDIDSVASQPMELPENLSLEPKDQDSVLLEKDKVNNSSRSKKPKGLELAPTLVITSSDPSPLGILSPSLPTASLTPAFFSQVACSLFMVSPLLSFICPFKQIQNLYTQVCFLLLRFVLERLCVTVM
# Outline: as §1
# ETV2 = target: T4, ETV2 (Homo sapiens, UniProt O00321 1-342); details: protein: recombinant; tags: N-terminal GST; dsDNA, one strand shown
# T4 sequence: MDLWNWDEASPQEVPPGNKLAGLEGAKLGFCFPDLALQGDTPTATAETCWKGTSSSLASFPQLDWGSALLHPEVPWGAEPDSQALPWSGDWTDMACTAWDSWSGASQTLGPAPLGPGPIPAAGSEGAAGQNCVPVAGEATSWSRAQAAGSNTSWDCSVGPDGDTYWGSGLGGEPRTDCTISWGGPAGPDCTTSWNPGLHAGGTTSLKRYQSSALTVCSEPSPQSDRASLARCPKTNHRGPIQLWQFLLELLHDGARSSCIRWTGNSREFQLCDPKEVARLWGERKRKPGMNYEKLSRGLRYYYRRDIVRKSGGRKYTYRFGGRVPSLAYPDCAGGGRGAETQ
# Outline: as §1
# ELF3 = target: T5, ELF3 (Homo sapiens, UniProt P78545 1-371); details: protein: recombinant; tags: N-terminal GST; dsDNA, one strand shown
# T5 sequence: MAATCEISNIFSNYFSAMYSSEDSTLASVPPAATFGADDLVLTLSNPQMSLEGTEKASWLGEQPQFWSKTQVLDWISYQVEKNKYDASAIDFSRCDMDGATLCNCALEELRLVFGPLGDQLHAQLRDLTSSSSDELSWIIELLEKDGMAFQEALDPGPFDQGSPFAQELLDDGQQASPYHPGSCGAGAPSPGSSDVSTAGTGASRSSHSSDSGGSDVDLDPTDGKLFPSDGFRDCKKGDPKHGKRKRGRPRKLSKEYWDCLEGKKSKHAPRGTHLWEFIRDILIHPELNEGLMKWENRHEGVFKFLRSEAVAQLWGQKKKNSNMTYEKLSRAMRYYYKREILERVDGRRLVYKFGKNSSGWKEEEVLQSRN
# Outline: as §1
# ETV1 = ETV1 (Homo sapiens, UniProt P50549 1-477); details: protein: recombinant; tags: N-terminal GST; dsDNA, one strand shown
# ETV1, sequence (P50549 whole entry): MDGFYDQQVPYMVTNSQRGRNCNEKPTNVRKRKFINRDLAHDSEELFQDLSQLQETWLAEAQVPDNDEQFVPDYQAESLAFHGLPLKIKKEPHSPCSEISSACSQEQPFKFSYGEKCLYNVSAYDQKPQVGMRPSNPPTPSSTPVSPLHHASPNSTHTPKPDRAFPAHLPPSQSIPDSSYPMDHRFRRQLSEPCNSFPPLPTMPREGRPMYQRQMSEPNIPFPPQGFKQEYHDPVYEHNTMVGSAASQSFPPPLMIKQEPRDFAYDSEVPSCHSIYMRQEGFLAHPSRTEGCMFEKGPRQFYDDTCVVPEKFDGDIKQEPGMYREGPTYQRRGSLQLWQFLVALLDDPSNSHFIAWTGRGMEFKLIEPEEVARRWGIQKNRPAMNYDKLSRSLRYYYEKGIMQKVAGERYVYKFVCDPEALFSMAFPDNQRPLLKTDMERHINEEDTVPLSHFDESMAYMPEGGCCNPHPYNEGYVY
# Outline: as §1
# ERF = target: T6, ERF (Homo sapiens, UniProt P50548 1-548); details: protein: recombinant; tags: N-terminal GST; dsDNA, one strand shown
# T6 sequence: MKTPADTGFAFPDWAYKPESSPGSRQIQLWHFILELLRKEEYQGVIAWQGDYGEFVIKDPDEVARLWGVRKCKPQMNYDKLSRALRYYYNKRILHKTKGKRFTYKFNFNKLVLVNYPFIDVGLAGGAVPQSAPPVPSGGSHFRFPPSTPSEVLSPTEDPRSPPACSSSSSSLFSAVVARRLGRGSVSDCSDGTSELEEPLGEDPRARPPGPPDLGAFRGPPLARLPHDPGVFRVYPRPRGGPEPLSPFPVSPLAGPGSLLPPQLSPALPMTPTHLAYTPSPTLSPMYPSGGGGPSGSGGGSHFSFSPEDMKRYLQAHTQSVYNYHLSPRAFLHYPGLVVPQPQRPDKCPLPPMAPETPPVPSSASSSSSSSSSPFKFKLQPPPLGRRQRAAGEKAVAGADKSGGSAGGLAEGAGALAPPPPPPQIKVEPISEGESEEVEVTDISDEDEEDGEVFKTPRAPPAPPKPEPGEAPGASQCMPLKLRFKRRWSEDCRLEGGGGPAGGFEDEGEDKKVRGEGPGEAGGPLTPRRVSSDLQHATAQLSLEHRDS
# Outline: as §1
# ETV3L = target: T7, ETV3L (Homo sapiens, UniProt Q6ZN32 1-361); details: protein: recombinant; tags: N-terminal GST; dsDNA, one strand shown
# T7 sequence: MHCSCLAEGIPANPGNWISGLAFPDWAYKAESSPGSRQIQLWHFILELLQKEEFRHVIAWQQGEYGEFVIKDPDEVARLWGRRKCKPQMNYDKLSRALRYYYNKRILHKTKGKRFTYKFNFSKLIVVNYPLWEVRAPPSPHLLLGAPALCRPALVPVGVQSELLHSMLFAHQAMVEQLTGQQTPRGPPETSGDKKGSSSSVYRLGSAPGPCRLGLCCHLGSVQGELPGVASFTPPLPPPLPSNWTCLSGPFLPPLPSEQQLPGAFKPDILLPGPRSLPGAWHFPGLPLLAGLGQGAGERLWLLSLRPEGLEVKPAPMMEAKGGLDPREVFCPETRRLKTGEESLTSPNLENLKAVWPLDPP
# Outline: as §1
# ETS2 = target: T8, ETS2 (Homo sapiens, UniProt P15036 1-469); details: protein: recombinant; tags: N-terminal GST; dsDNA, one strand shown
# T8 sequence: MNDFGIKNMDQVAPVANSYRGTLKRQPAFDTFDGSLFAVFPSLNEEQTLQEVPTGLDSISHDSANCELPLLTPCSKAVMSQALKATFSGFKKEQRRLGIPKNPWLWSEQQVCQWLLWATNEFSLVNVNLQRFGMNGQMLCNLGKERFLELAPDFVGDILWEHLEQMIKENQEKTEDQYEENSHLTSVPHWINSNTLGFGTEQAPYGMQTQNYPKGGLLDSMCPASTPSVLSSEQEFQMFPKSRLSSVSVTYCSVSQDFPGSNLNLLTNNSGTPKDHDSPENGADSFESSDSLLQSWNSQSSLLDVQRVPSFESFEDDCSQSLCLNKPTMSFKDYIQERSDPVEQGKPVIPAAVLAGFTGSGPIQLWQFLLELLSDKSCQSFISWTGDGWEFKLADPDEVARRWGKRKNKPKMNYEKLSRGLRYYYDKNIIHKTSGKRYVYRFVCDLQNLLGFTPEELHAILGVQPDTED
# Outline: as §1
# SPDEF = target: T9, SPDEF (Homo sapiens, UniProt O95238 1-335); details: protein: recombinant; tags: N-terminal GST; dsDNA, one strand shown
# T9 sequence: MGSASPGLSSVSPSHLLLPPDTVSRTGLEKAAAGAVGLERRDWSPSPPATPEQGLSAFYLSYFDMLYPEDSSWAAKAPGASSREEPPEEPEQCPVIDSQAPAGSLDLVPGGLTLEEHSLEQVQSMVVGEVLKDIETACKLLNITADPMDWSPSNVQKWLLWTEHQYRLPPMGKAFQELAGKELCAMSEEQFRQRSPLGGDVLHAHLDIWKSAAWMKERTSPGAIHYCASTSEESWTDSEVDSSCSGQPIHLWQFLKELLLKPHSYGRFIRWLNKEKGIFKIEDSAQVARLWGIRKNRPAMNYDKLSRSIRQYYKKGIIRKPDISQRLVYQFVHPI
# Outline: as §1
# ETV7 = target: T10, ETV7 (Homo sapiens, UniProt Q9Y603 1-341); details: protein: recombinant; tags: N-terminal GST; dsDNA, one strand shown
# T10 sequence: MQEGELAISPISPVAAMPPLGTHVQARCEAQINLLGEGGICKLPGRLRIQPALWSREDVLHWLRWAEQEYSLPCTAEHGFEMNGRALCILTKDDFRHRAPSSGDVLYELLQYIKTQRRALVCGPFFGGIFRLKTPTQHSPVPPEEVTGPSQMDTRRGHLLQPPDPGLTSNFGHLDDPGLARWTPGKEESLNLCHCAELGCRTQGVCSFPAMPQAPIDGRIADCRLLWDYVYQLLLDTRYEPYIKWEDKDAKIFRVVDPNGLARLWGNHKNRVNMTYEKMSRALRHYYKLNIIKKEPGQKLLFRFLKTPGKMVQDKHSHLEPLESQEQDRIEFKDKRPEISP
# Outline: as §1
# ELF5 = target: T11, ELF5 (Homo sapiens, UniProt Q9UKW6-2 1-255); details: protein: recombinant; tags: N-terminal GST; dsDNA, one strand shown
# T11 sequence: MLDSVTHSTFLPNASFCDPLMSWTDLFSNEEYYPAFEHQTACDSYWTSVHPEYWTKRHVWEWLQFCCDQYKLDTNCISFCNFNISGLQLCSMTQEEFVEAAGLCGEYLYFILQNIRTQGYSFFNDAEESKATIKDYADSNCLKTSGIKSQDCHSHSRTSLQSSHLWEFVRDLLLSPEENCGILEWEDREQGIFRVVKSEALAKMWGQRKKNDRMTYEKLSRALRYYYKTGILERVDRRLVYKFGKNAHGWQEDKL
# Outline: as §1
# ETV3 = target: T12, ETV3 (Homo sapiens, UniProt P41162-2 1-143); details: protein: recombinant; tags: N-terminal GST; dsDNA, one strand shown
# T12 sequence: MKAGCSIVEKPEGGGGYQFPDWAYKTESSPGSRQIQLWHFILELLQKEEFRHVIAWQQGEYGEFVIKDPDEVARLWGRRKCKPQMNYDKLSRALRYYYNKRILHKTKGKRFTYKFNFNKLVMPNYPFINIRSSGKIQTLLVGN
# Outline: as §1
# ETV6 = ETV6 (Homo sapiens, UniProt P41212 1-452); details: protein: recombinant; tags: N-terminal GST; dsDNA, one strand shown
# ETV6, sequence (P41212 whole entry): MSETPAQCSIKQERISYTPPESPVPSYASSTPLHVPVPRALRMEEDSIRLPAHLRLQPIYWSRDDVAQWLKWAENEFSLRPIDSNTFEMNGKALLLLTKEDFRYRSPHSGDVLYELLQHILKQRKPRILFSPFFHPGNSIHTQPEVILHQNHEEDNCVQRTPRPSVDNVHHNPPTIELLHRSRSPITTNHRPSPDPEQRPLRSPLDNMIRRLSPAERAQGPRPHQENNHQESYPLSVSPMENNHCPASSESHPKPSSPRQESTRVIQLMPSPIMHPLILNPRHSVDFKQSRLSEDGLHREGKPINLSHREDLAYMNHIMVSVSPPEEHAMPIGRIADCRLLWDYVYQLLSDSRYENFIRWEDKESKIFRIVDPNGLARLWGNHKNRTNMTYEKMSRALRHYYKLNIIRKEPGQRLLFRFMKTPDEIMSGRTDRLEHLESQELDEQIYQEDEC
# Outline: as §1
sequence,measurement,setting,value
TGACCA,binding signal,FEV,"1.22 fold enrichment (6-mer frequency, TF over GST control)"
same,binding signal,ETV5,"1.23 fold enrichment (6-mer frequency, TF over GST control)"
same,binding signal,HSF1,"1.05 fold enrichment (6-mer frequency, TF over GST control)"
same,binding signal,SPIC,"1.06 fold enrichment (6-mer frequency, TF over GST control)"
same,binding signal,ELF4,"1.29 fold enrichment (6-mer frequency, TF over GST control)"
same,binding signal,ELK4,"1.29 fold enrichment (6-mer frequency, TF over GST control)"
same,binding signal,ETV2,"1.17 fold enrichment (6-mer frequency, TF over GST control)"
same,binding signal,ELF3,"1.11 fold enrichment (6-mer frequency, TF over GST control)"
same,binding signal,ETV1,"1.21 fold enrichment (6-mer frequency, TF over GST control)"
same,binding signal,ERF,"1.31 fold enrichment (6-mer frequency, TF over GST control)"
same,binding signal,ETV3L,"1.32 fold enrichment (6-mer frequency, TF over GST control)"
same,binding signal,ETS2,"1.23 fold enrichment (6-mer frequency, TF over GST control)"
same,binding signal,SPDEF,"1.24 fold enrichment (6-mer frequency, TF over GST control)"
same,binding signal,ETV7,"1.15 fold enrichment (6-mer frequency, TF over GST control)"
same,binding signal,ELF5,"1.16 fold enrichment (6-mer frequency, TF over GST control)"
same,binding signal,ETV3,"1.23 fold enrichment (6-mer frequency, TF over GST control)"
same,binding signal,ETV6,"1.27 fold enrichment (6-mer frequency, TF over GST control)"
